GLS inh: blocks human kidney-isoform glutaminase activity. GLS enzymatic activity, qHTS titration. hit rate 0.21% among 410,000. Potency, µM (series often up to 45.5 µM), usual class: inhibitors. O94925
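hKGA in 45 mM KH2PO4 pH 8.2, 0.02% Tween-20 with pin-transferred compounds; 1 mM L-glutamine (stock) plus glutamate oxidase/HRP/Amplex Red coupling added. Fluorescence read initially and after 30 min at RT.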
G9a block: blocks human histone lysine methyltransferase G9a; Potency, µM (top dose mostly 102 µM), actives largely listed as inhibitors; AID 504332; Q96KQ7; hit rate 8.8% among 350,000; G9a H3K9 monomethylation, AlphaScreen, 2 h; further: nearly all actives have a fitted effect of over 75% in size
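Step 1: enzyme (final 20 nM) with compound, 15 min RT. Step 2: substrate peptide 500 nM and SAM 20 uM, 2 h RT. Step 3: anti-H3K9me1 antibody and AlphaScreen beads, 10 min, then plate read.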
JMJD2A Tudor: blocks the human JMJD2A Tudor domain; hit rate 4.4% among 390,000; Potency, µM (titrated, usually from 114 µM), hits mostly inhibitors; O75164; AlphaScreen JMJD2A-Tudor / H3K4me3 peptide binding; further: nearly all actives have a fitted effect of over 50% in size
Target sequence (O75164 whole entry, looked up, the tested form may be a part): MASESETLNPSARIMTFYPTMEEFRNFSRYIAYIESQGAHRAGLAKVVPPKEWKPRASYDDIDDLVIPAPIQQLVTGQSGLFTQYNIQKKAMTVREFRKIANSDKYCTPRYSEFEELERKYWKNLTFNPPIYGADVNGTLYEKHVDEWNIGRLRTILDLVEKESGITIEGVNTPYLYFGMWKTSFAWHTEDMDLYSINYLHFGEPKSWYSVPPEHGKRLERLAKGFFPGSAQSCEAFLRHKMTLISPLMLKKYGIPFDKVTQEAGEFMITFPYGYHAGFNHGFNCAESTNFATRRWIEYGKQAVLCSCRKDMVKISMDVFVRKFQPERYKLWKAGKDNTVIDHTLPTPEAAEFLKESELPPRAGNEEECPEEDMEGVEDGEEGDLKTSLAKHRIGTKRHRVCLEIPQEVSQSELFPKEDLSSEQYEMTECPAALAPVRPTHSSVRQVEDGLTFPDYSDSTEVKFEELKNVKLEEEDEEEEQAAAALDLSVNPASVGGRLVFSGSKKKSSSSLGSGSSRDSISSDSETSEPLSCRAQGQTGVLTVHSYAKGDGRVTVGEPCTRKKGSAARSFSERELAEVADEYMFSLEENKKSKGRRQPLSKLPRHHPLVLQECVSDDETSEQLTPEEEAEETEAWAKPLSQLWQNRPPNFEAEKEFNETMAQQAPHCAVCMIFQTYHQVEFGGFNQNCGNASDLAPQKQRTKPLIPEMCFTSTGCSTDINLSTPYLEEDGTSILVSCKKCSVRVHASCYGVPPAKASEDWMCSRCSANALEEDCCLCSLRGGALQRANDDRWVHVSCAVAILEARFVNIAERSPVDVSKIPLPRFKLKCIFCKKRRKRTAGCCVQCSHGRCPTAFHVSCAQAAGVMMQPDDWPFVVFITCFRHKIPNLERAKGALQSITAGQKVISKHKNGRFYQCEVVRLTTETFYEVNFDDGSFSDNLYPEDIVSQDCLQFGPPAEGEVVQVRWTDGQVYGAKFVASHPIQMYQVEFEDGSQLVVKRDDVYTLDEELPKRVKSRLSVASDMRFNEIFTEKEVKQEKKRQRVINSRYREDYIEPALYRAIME
HP1b chromo inh: inhibitors of HP1-beta chromodomain binding to methylated histone tails; hit rate 0.56% among 390,000; P83916; AID 540317; AlphaScreen HP1-beta / biotin-H3K9me3 peptide binding; Potency, µM (doses to about 114 µM), hits mostly inhibitors; further: nearly all actives have a fitted effect of over 70% in size
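AlphaScreen: HP1-beta (50 nM) preformed 30 min with biotin-H3(1-18)K9me3 peptide (50 nM) in PBS pH 7.4, 0.01% Tween-20. Compound added for 30 min at RT, then streptavidin donor/nickel chelate acceptor beads (10 ug/mL) for 30 min.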
BAZ2B inh: blocks human BAZ2B | Q9UIF8 | AlphaScreen BAZ2B-H3K14Ac peptide displacement | Potency, µM (top dose mostly 114 µM), hits mostly inhibitors | hit rate 4.4% among 360,000; further: nearly all actives have a fitted effect of over 60% in size
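Compounds, titrated to a top concentration of 110 uM, were incubated 30 min at room temperature with preformed BAZ2B/acetyl-K14 H3 peptide complex (50 nM each). Proximity signal was measured by AlphaScreen after 20 min with beads.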
Of the large screens only hits and unclear results are named; the others gave an inactive call. An excerpt weighted towards active compounds, which were near 10% of everything screened. The call rests on the fitted dose curve; in most records, active means well fitted curve in the direction sought with a large enough effect; inconclusive means small, poorly fitted or top-dose-only effect, or another doubt; inactive means no such curve, though single readings can be large; an effect the other way counts as inactive or inconclusive.

CC(C)C(=O)Nc1ccc2c(c1)C(=O)NC2=O	none
O=C1/C(=C\c2cccnc2)SC(=S)N1C1CCS(=O)(=O)C1 (centres undefined)	G9a block inconclusive
CC(=O)N1CCN(C(=O)c2ccc(NS(=O)(=O)c3ccc4[nH]c(=O)[nH]c4c3)cc2)CC1	none
O=C(C[n+]1cccc(C(=O)N/N=C/c2cccc([N+](=O)[O-])c2)c1)c1ccccc1	G9a block 50µM
Cn1cnc2cc(NCc3cccs3)ccc21	G9a block inconclusive
Cc1ccc(NC(=S)N/N=C/c2ccc(Cl)c([N+](=O)[O-])c2)cc1	none
CCOC(=O)C1=C(C)N=C2SC(C)C(=O)N2C1c1ccccc1 (centres undefined)	none
Cc1ccc(S(=O)(=O)CCNC(=O)Cc2ccccc2)cc1	JMJD2A Tudor 20µM
CC1=NN(c2ccc(C)cc2)C(=O)/C1=C/c1ccc(-c2cc([N+](=O)[O-])ccc2O)o1	JMJD2A Tudor 31.6µM, HP1b chromo inh 31.6µM (no result: G9a block)
COc1cc(/C=C(/C#N)c2nc(-c3cc4ccccc4oc3=O)cs2)cc([N+](=O)[O-])c1O	G9a block 3.2µM, BAZ2B inh inconclusive (no result: GLS inh, JMJD2A Tudor, HP1b chromo inh)
Cc1cc(=O)oc(C)c1C(=O)NNC(=O)C1(C)CC1Br (centres undefined)	none
Cc1ccc(S(=O)(=O)Nc2ccc(O)c(S(=O)(=O)c3ccc(C)cc3)c2)cc1	none (no result: G9a block)
C=CCc1ccccc1OCCn1ccnc1	G9a block 8.9µM, HP1b chromo inh inconclusive, BAZ2B inh 50µM
O=C1C=CC(=O)N1Cc1ccccc1	G9a block 1.78µM, JMJD2A Tudor 25.1µM, HP1b chromo inh inconclusive, BAZ2B inh inconclusive
COc1ccc(CC2(C)OC(c3ccc(C)cc3)=NN2C(C)=O)cc1 (centres undefined)	none
CCCn1c(SCC(=O)Nc2cccc(C(=O)OC)c2)nnc1-c1cccnc1	none
CCOc1ccc(/C=C2\SC(=O)N(c3ccc(O)cc3)C2=O)cc1OC	none
COc1ccc(C(=O)OC/C(O)=C(\C#N)c2nc3ccccc3[nH]2)cc1S(=O)(=O)N1CCOCC1	G9a block 79µM
O=C(C(=O)N1CCN(c2ccccc2Cl)CC1)c1c[nH]c2ccccc12	JMJD2A Tudor inconclusive, BAZ2B inh 50µM
C=CCNC(=O)CC1C(=O)NCCN1Cc1ccc(-c2ccccc2)cc1 (centres undefined)	G9a block 56µM
O=C(NC1CCCC1)c1ccc(CS(=O)(=O)c2ccc(Br)cc2)o1	none
Cc1cc(C(=O)C(=O)N(C)C)c(C)n1-c1ccc(Cl)cc1	none
COc1ccc(NC(=O)c2ccccn2)cc1OC	G9a block inconclusive
CC(C)N1CCN(C(=O)c2ccc([N+](=O)[O-])cc2)CC1	JMJD2A Tudor 79µM, HP1b chromo inh inconclusive (no result: G9a block, BAZ2B inh)
COc1ccc(N2C(=O)C(Cl)=C(N(CCO)Cc3ccccc3)C2=O)cc1	G9a block 50µM, BAZ2B inh inconclusive
CCN(CC)CCN(C(=O)c1ccc2c(c1)OCCO2)c1nc2c(Cl)cccc2s1	G9a block 50µM, JMJD2A Tudor inconclusive, BAZ2B inh inconclusive
O=C(Cc1ccccn1)c1ccc(Cl)cc1	none
CCOc1cc2[nH]c(=S)n(CC3CCCO3)c(=O)c2cc1OCC (centres undefined)	G9a block inconclusive, JMJD2A Tudor inconclusive
O=C1CCCN2N=C(SCC(=O)Nc3ccc(OC(F)(F)F)cc3)SC2=N1	none
CCOC(=O)C1CCN(C2CCN(C(=O)c3oc4c(F)cccc4c3C)CC2)CC1	none
NC(=S)N/N=C1\CC(n2nnnc2-c2ccccc2)C2COC1O2 (centres undefined)	G9a block inconclusive
CC(C)(O)C(=O)N=Nc1c(O)[nH]c2ccccc12	none
O=C(c1c(F)cccc1F)N(Cc1ccccn1)C1CC1	G9a block inconclusive, BAZ2B inh 79.4µM
CCOc1ccc(NC(=O)CN2CCN(CC(=O)Nc3ccc(C(=O)OC)cc3)CC2)cc1	G9a block 31.6µM
COc1cc(OC)cc(C(=O)N[C@H](C(=O)NCc2ccc(F)cc2)C(C)C)c1	none
O=C(Nc1ccc(Cl)cc1F)C1CC1c1ccccc1 (centres undefined)	none (no result: G9a block)
CCOc1cccc(CN2CCCC(CNC(=O)c3cccc(OC)c3OC)C2)c1 (centres undefined)	none (no result: G9a block)
CCOC(=O)c1ccc(NC(=O)c2nn(C)c3c2COc2ccccc2-3)cc1	G9a block 14.1µM, JMJD2A Tudor inconclusive, BAZ2B inh inconclusive
CCN(CC)CCOC(=O)c1ccc(N/C=C(/C#N)c2nc(-c3cc4ccccc4oc3=O)cs2)cc1	G9a block 1.6µM, JMJD2A Tudor inconclusive, HP1b chromo inh 18µM
C[C@H](NC(=O)[C@@H]1Cc2ccccc2CN1)C(=O)NC1CCCC1	G9a block 79.4µM
Cc1cc(NC(=O)CCSc2nc(-c3ccco3)cc(C(F)(F)F)n2)no1	none
O=C1C(Nc2ccccc2)=C(N2CCCCC2)C(=O)c2ccccc21	JMJD2A Tudor 40µM, HP1b chromo inh inconclusive, BAZ2B inh 25µM
CC1=NN(c2ccccc2)C(=O)/C1=C/c1ccc(-c2ccc(C)c(C(=O)O)c2)o1	JMJD2A Tudor 39.8µM, HP1b chromo inh inconclusive (no result: G9a block, BAZ2B inh)
CCC(C)c1ccc(NS(=O)(=O)c2c(C)[nH]c(=O)[nH]c2=O)cc1 (centres undefined)	none
Cc1cc(S(=O)(=O)N2CCCC(N(C)CCc3ccccn3)C2)c(C)s1 (centres undefined)	G9a block 50µM (no result: GLS inh, JMJD2A Tudor, HP1b chromo inh)
O=C(CCC(=O)NC12CC3CC(CC(C3)C1)C2)NC1CCCCC1	none (no result: G9a block)
Cc1cc(-c2n[nH]c(=S)n2-c2ccccc2)nn1C	G9a block 8.9µM, JMJD2A Tudor 3.2µM
COc1ccc(S(=O)(=O)c2c(Nc3cccc(C)c3C)sc(C(=O)c3ccccc3)c2N)cc1	none
CC1=C[C@@H](C)[C@@H](c2ccccc2)OC1=O	none (no result: G9a block, BAZ2B inh)
O=C1S/C(=C\c2ccc(O)c([N+](=O)[O-])c2)C(=O)N1c1ccccc1Cl	JMJD2A Tudor 50µM, HP1b chromo inh inconclusive, BAZ2B inh 35µM (no result: G9a block)
CCN(CCCNC(=O)CN1N=C(c2ccc(OC)cc2)CCC1=O)c1cccc(C)c1	G9a block 11µM, JMJD2A Tudor 79µM, HP1b chromo inh inconclusive, BAZ2B inh 40µM
O=C(CN1CCN(c2ccc(F)cc2)CC1)c1ccc(O)cc1O	G9a block 79µM, BAZ2B inh inconclusive
O=C(O)c1ccccc1NC(=S)NC(=O)c1cccc2ccccc12	G9a block 50µM, BAZ2B inh inconclusive
COc1cccc(/C=C2\N=C(C3CCCCC3)OC2=O)c1OC	none
CCCCN(C)S(=O)(=O)c1ccc(C(=O)Nc2nnc(-c3ccco3)o2)cc1	none (no result: BAZ2B inh)
COc1ccc(NC2=C(c3ccccc3)C(=O)c3ccccc32)cc1Cl	none
Cc1ccc(-n2c(O)c(C=Nc3ccccc3-c3n[nH]c(=S)[nH]c3=O)c3ccccc3c2=O)cc1C	G9a block inconclusive, JMJD2A Tudor 50µM, BAZ2B inh 45µM
COc1ccccc1N1CCN(C(=O)c2cc3cc(F)ccc3[nH]2)CC1	JMJD2A Tudor inconclusive
Cc1ccc(-c2[nH]nc3c2C(c2cccnc2)C(C#N)=C(N)O3)cc1 (centres undefined)	BAZ2B inh inconclusive
CC(C)NC(=O)c1cc(C2CCCCN2S(=O)(=O)c2ccccc2)on1 (centres undefined)	none (no result: G9a block, JMJD2A Tudor, HP1b chromo inh, BAZ2B inh)
CC(=O)Nc1ccc(N2C(C(C)=O)=NN(c3ccccc3)C2c2cccs2)cc1 (centres undefined)	BAZ2B inh inconclusive (no result: G9a block)
